Source: PubChem BioAssay (EPA / NIEHS)
Activity calls are given as the source filed them. How the source made its calls, unless noted: active means hit-call score of the fitted dose curve at least 0.9, where 1 is the maximum; inactive means score below 0.9.

What was measured:
[1] = CCTE_Deisenroth_H295R-HTRF_384WELL_CTOX: Cytotoxicity Assessment in CCTE's H295R-HTRF Assay, Deisenroth Lab (AID 2284380; active means hit-call score of the fitted dose curve at least 0.9, where 1 is the maximum)
Procedure, shortened: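 Luminescent ATP viability readout (CellTiter-Glo 2.0), multiplexed on plates used for hormone sampling, after 48 h chemical exposure. Human H295R cells; final concentrations 0.001–100 uM in nine steps, technical triplicates, five experiments; DMSO baseline.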

[2] = Tanguay_ZF_120hpf_MO24: Oregon State University Tanguay Lab 24 Hour Post-fertilization zebrafish Assay for Mortality (AID 2284389)
Experimental: (§1) Tanguay_ZF_120hpf is a whole embryo, multiplexed endpoint assay using zebrafish larvae exposed for 120 hours post fertilization on a 96-well plate.Tanguay_ZF_120hpf_MO24 is one of one assay component(s) measured or calculated from the Tanguay_ZF_120hpf assay. It is designed to make measurements of zebrafish development as detected with brightfield microscopy of developing zebrafish embryos.Data from the assay component Tanguay_ZF_120hpf_MO24 was analyzed into 1 assay endpoints. This assay endpoint, Tanguay_ZF_120hpf_MO24, was analyzed in the positive analysis fitting direction relative to DMSO as the negative control and baseline of activity. […]
(§2) Zebrafish husbandry: Tropical 5D wild-type adult zebrafish were housed in at an approximate density of 1000 per 100 gallon tank at the Sinnhuber Aquatic Research Laboratory, Oregon State University, Corvallis, OR. […] At 24 hpf, embryos were assessed for photomotor response using a custom photomotor response analysis tool (PRAT) and for developmental toxicity endpoints (MO24: mortality at 24 hpf, DP: developmental progression, SM: spontaneous movement, and NC: notochord distortion). At 120 hpf, locomotor activity was measured using Viewpoint Zebralab and assessed for 13 endpoints. […] If mortality occurred for an embryo (at either 24 or 120 hpf), the non-mortality endpoints were not measured.

[3] = Tanguay_ZF_120hpf_DP24: Oregon State University Tanguay Lab 24 Hour Post-fertilization zebrafish Assay for Delayed Development (AID 2284390)
Experimental: as §1, with “plate.Tanguay_ZF_120hpf_DP24” for “plate.Tanguay_ZF_120hpf_MO24”, “Tanguay_ZF_120hpf_DP24” for “Tanguay_ZF_120hpf_MO24”, “Tanguay_ZF_120hpf_DP24,” for “Tanguay_ZF_120hpf_MO24,”
as §2

[4] = Tanguay_ZF_120hpf_CRAN: Oregon State University Tanguay Lab 120 Hour Post-fertilization zebrafish Assay for Craniofacial Malformation (AID 2284397)
Procedure, shortened: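 Scoring of craniofacial malformation as a binary endpoint was done at 120 hpf by brightfield microscopy and was not done in dead embryos. Exposure was static, starting at 6 hpf, in dechorionated wild-type embryos held singly at 28C with 0.64% DMSO final.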

[5] = Tanguay_ZF_120hpf_AXIS: Oregon State University Tanguay Lab 120 Hour Post-fertilization zebrafish Assay for Axial Malformation (AID 2284398)
Experimental: as §1, with “plate.Tanguay_ZF_120hpf_AXIS” for “plate.Tanguay_ZF_120hpf_MO24”, “Tanguay_ZF_120hpf_AXIS” for “Tanguay_ZF_120hpf_MO24”, “Tanguay_ZF_120hpf_AXIS,” for “Tanguay_ZF_120hpf_MO24,”
as §2

[6] = Tanguay_ZF_120hpf_MORT: Oregon State University Tanguay Lab 120 Hour Post-fertilization zebrafish Assay for Mortality (AID 2284399)
Experimental: as §1, with “plate.Tanguay_ZF_120hpf_MORT” for “plate.Tanguay_ZF_120hpf_MO24”, “Tanguay_ZF_120hpf_MORT” for “Tanguay_ZF_120hpf_MO24”, “Tanguay_ZF_120hpf_MORT,” for “Tanguay_ZF_120hpf_MO24,”
as §2

[7] = Tanguay_ZF_120hpf_EDEM: Oregon State University Tanguay Lab 120 Hour Post-fertilization zebrafish Assay for Edema Malformation (AID 2284400)
Procedure, shortened: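 Edema recorded as a binary endpoint under brightfield at 120 hpf, excluding embryos that died. Exposure was static, sealed, 28C, from 6 hpf in dechorionated wild-type larvae, final DMSO 0.64%, DMSO as baseline.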

[8] = Tanguay_ZF_120hpf_MUSC: Oregon State University Tanguay Lab 120 Hour Post-fertilization zebrafish Assay for Muscle Malformation (AID 2284401)
Procedure, shortened: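 Scored as a binary brightfield endpoint at 120 hpf, fitted versus DMSO. Single dechorionated wild-type (Tropical 5D) zebrafish embryos per well, statically exposed at 28C from 6 hpf onward with final DMSO 0.64%.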

[9] = Tanguay_ZF_120hpf_BRN: Oregon State University Tanguay Lab 120 Hour Post-fertilization zebrafish Assay for Brain Region Malformation (AID 2284402)
Procedure, shortened: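 Binary brightfield scoring of brain malformation at 120 hpf in 5D wild-type larvae, chorion removed with pronase at 4 hpf. Static exposure began at 6 hpf, 28C, sealed plates, DMSO 0.64% (vol/vol) as vehicle baseline.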

[10] = Tanguay_ZF_120hpf_TCHR: Oregon State University Tanguay Lab 120 Hour Post-fertilization zebrafish Assay for Touch Responsive (AID 2284403)
Experimental: as §1, with “plate.Tanguay_ZF_120hpf_TCHR” for “plate.Tanguay_ZF_120hpf_MO24”, “Tanguay_ZF_120hpf_TCHR” for “Tanguay_ZF_120hpf_MO24”, “Tanguay_ZF_120hpf_TCHR,” for “Tanguay_ZF_120hpf_MO24,”
as §2

SMILES	outcome [1]	outcome [2]	outcome [3]	AC50 [4]	AC50 [5]	outcome [6]	AC50 [7]	outcome [8]	outcome [9]	outcome [10]
O=[N+]([O-])c1ccc(Oc2ccc(Cl)cc2Cl)cc1	inactive	–	–	–	–	–	–	–	–	–
CCNS(=O)(=O)C(F)(F)C(F)(F)C(F)(F)C(F)(F)C(F)(F)C(F)(F)C(F)(F)C(F)(F)F	–	inactive	inactive	75.6 µM (active)	70.1 µM (active)	inactive	62.9 µM (active)	inactive	inactive	inactive
